In PubChem BioAssay (NCATS):
Inconclusive results are not listed. Calls of active or inactive are those of the source. Calls come from the whole dose curve; as a rule, active = well fitted curve in the direction sought with a large enough effect; inconclusive = small, poorly fitted or top-dose-only effect, or another doubt; inactive = no such curve, though single readings can be large; an effect the other way counts as inactive or inconclusive.

What was measured:
[1] = Cellular Toxicity (caspase-3) N2a (AID 665); settings: N2a cells, luminescence, normalized: DMSO 0%, 10 µM staurosporine 100%; series mostly up to 92.2 µM;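 note: compound exposure lasted 16 h at 37 °C before readout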
Procedure, shortened: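 Caspase-3/7 activation measured as luminescence from Caspase-Glo reagent (1 h, room temperature) after 16 h compound exposure of mouse N2a cells. AC50 values from Hill-equation concentration-response, scaled between DMSO and 10 uM staurosporine.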

[2] = Cellular Toxicity (caspase-3) NIH 3T3 (AID 666); settings: NIH 3T3 caspase-3 activation, apoptosis/toxicity, 0% DMSO, 100% is 100 µM tamoxifen; series mostly up to 92.2 µM;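 note: caspase signal read after 16 h compound exposure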
Procedure, shortened: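 Caspase-Glo 3/7 luminescence reported caspase activation in 1000 NIH 3T3 cells/well after 16 h compound exposure at 37 C. DMSO set basal and 100 uM tamoxifen set 100% stimulation; concentration-response modeled with the Hill equation for AC50.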

[3] = Cellular Toxicity (caspase-3) Renal Proximal Tubule (AID 667); settings: renal proximal tubule cells, primary cells freshly taken from rat, solvent-only wells 0%, staurosporine 100%; series mostly up to 91.7 µM;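 note: cells exposed to compound for 16 hours at 37 °C before detection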
Procedure, shortened: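 Freshly isolated primary rat kidney proximal tubule cells, 1000/well, treated 16 hr at 37 °C, then Caspase-Glo 3/7 luminescence after 1 hr. Normalized to DMSO and 10 uM staurosporine; AC50 from Hill fit.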

[4] = MultiTox-Fluor Cytotoxicity Assay - LYMP1-001 - Dead Cells (AID 946); settings: LYMP1-001 lymphoblastoid cells, dead-cell protease fluorescence; series mostly up to 92.2 µM
Procedure, shortened: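 AC50 from Hill fit of concentration-response; data normalized to DMSO (basal) and 15 uM tetraoctylammonium bromide (100%). LYMP1-001 lymphoblastoid cells, 2500/well, 16 hr compound at 37 C; dead-cell protease fluorescence, Ex/Em 485/520.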

[5] = MultiTox-Fluor Cytotoxicity Assay - LYMP1-001 - Live Cells (AID 947); settings: LYMP1-001 lymphoblastoid cells, live-cell protease fluorescence viability; series mostly up to 92.2 µM
[6] = Cell Viability - LYMP1-002 - Assay at 16 hr (AID 948); settings: LYMP1-002 lymphoblastoid cell viability; series mostly up to 92.2 µM
Procedure, shortened: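 LYMP1-002 human lymphoblastoid cells, 2500/well, were treated with compounds for 16 hr at 37 C in complete medium. Viability was read as intracellular ATP by CellTiter-Glo luminescence, and AC50 was derived from a Hill fit to concentration-response data.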

[7] = MultiTox-Fluor Cytotoxicity Assay - LYMP1-002 - Live Cells (AID 955); settings: LYMP1-002 lymphoblastoid live-cell protease fluorescence viability; series mostly up to 46.1 µM;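 note: cells exposed to compound for 16 hours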
Procedure, shortened: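 After 16 h compound exposure at 37 C, live LYMP1-002 lymphoblastoid cells (2500/well) were quantified by cleavage of cell-permeant GF-AFC substrate, read at 405/510 nm after 60 min. Concentration-response fitted with Hill equation for AC50.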

[8] = MultiTox-Fluor Cytotoxicity Assay - LYMP1-002 - Dead Cells (AID 960); settings: LYMP1-002 lymphoblastoid cells, dead-cell protease fluorescence; series mostly up to 46.1 µM; note: nearly all actives have a fitted effect of over 60% in size
Procedure, shortened: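 Dead-cell fluorescence (Ex/Em 485/520) after 16 h compound exposure at 37 C of LYMP1-002 lymphoblastoid cells in complete medium; AC50 by Hill equation, with data scaled between DMSO and 15 uM tetraoctylammonium bromide.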

[9] = MultiTox-Fluor Cytotoxicity Assay - LYMP1-003 - Dead Cells (AID 961); settings: LYMP1-003 lymphoblastoid cells, dead-cell protease fluorescence; series mostly up to 92.2 µM; note: nearly all actives have a fitted effect of over 70% in size
Procedure, shortened: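 Human lymphoblastoid LYMP1-003 cells (2500/well) were treated with compounds for 16 hr at 37 C in complete medium. Dead-cell protease release was read by bis-AAF-R110 fluorescence (Ex/Em 485/520). AC50 came from Hill fits, normalized to DMSO and 15 uM tetraoctylammonium bromide.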

[10] = MultiTox-Fluor Cytotoxicity Assay - LYMP1-003 - Live Cells (AID 962); settings: LYMP1-003 lymphoblastoid cells, MultiTox-Fluor live-cell protease fluorescence; series mostly up to 92.2 µM;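 note: cells exposed to compound for 16 hours at 37 °C; cytotoxic hits lower the live-cell protease signal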
Procedure, shortened: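 Live-cell protease activity (GF-AFC substrate, 405/510 nm, 60 min at room temperature) after 16 h, 37 C compound exposure of human lymphoblastoid LYMP1-003 cells; concentration-response fitted to the Hill equation for AC50.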

[11] = Cell Viability - LYMP1-003 - Assay at 24 hr (AID 963); settings: LYMP1-003 lymphoblastoid cell viability; series mostly up to 92.2 µM
Procedure, shortened: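 Concentration-response qHTS: ATP loss measured by CellTiter-Glo luminescence after 24 h compound exposure at 37 C. Cells were LYMP1-003 human lymphoblastoid, 2500 per well. AC50 derived via standard Hill equation modeling.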

[12] = Cell Viability - LYMP1-003 - Assay at 40 hr (AID 964); settings: LYMP1-003 lymphoblastoid viability; series mostly up to 92.2 µM; note: nearly all actives have a fitted effect of over 60% in size
Procedure, shortened: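 Viability is taken as cellular ATP, read by CellTiter-Glo luminescence after 40 h of compound exposure at 37 C. Cells: human lymphoblastoid line LYMP1-003 at 2500/well; AC50 values derived by Hill-equation fitting of concentration-response data.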

[13] = Cell Viability - LYMP2-003 (AID 965); settings: LYMP2-003 lymphoblastoid cell viability; series mostly up to 92.2 µM;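 note: cells exposed to compounds for 24 h before reading; nearly all actives have a fitted effect of over 50% in size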
Procedure, shortened: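 Human lymphoblastoid LYMP2-003 cells, 2500/well, exposed to compounds for 24 h at 37 C in complete medium. Viability read as intracellular ATP by CellTiter-Glo luminescence; AC50 from Hill-equation fits of qHTS concentration-response data.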

[14] = target: Cytochrome P450 2C19 (Homo sapiens) (UniProt P33261); experiment: qHTS Assay for Inhibitors and Substrates of Cytochrome P450 2C19 (AID 899); settings: recombinant CYP2C19, luciferin-H EGE luminescence; note: potency is the fitted concentration of half-maximal effect; nearly all actives have a fitted effect of over 60% in size
Chain of Cytochrome P450 2C19 (Homo sapiens) (P33261 whole entry, looked up): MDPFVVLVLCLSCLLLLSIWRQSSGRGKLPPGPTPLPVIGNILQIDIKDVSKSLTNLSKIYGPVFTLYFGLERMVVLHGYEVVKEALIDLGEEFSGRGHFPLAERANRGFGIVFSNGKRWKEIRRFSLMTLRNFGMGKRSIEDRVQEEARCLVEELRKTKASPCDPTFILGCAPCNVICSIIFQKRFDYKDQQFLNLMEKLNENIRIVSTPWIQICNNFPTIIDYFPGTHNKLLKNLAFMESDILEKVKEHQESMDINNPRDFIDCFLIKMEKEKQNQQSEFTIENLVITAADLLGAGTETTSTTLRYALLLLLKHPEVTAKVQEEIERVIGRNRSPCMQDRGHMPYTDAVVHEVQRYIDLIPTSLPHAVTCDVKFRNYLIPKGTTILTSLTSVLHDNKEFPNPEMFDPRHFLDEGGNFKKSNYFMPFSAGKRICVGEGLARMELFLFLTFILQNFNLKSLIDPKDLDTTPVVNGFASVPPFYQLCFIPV
Procedure, shortened: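 In 50mM KPO4, the reaction held 5nM enzyme and KM-level (10uM) Luciferin-H EGE; it ran 60 min at 37C after NADPH regeneration and a 10 min compound preincubation. Luminescence values were scaled to 57uM ketoconazole as complete inhibition.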

Measured: Potency

C[C@@H]1C[C@H]2[C@@H]3CCC4=CC(=O)C=C[C@]4(C)[C@@]3(F)[C@@H](O)C[C@]2(C)[C@@]1(O)C(=O)CO
not listed: [14]
inactive: all other assays above

CN(C)CCN(Cc1ccc(Cl)cc1)c1ccccn1
active: [14] 6.31 µM

CN1CCN2c3ncccc3Cc3ccccc3C2C1 (stereo not given)
active: [14] 0.0501 µM
